The structures appear in SMILES notation. Values joined by “and” are separate entries in the source; they are usually repeats but may differ in a detail not shown here. Equal values may be shown once. The source holds several records for some structures; these can differ, active in one and inactive in another. Active and inactive are the calls of the source. Rule for the calls: active = hit-call score of the fitted dose curve at least 0.9, where 1 is the maximum; inactive = score below 0.9.

As usually defined, the AC50 is the concentration giving half of the maximal activity seen.

Test [1] in a line: BSK_3C_SRB: Viability Assessment in the BioMAP Diversity Plus: 3C Assay (AID 2283023).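 Note: fitted both ways against DMSO so a hit may be signal rise or drop.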 As to conditions: primary human endothelial cells (HUVEC). The method in brief:
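Primary human umbilical vein endothelial cells in the 3C system were read 24 h after compound dosing. Total protein was stained with 0.1% sulforhodamine B after 10% TCA fixation and read at 560 nm, with bidirectional fitting against DMSO as baseline.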

Read-out in test [2]: Matrix Metallopeptidase 1 (MMP1), MMP1 (gene 4312)
Nature of the test: BSK_BE3C_MMP1: BioMAP Diversity Plus: BE3C Assay for Matrix Metallopeptidase 1 (MMP1) Biomarker Activity (AID 2283024). As to conditions: primary human bronchial epithelial cells; actives raise or lower the signal. The method in brief:
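Human bronchial epithelial cells (BE3C system) exposed to compound for 24 h; MMP1 then quantified by ELISA. Activity was fitted in both directions relative to DMSO.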

Test [3] in a line: BSK_3C_Vis: BioMAP Diversity Plus: 3C Assay for Morphology Visualization (AID 2283025).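 For AC50: light microscopy image of cell morphology used as background control.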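 Note: fitted both ways so gain or loss versus DMSO counts.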 As to conditions: primary human endothelial cells (HUVEC). An outline of the steps: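 Chemicals were added to primary human umbilical vein endothelium, cells were incubated 24 h, and morphology was then visualized by light microscopy. Gain or loss of signal was fitted bidirectionally relative to DMSO.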

Test [4] in a line: BSK_4H_SRB: Viability Assessment in the BioMAP Diversity Plus: 4H Assay (AID 2283027).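 For AC50: curves fitted both ways versus DMSO so AC50 may be loss or gain.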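 Note: cells exposed to compound for 24 h before staining.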 The following applies: primary human endothelial cells (HUVEC). The method in brief: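 Human umbilical vein endothelial cells, 24 h after chemical dosing; total protein measured by 0.1% sulforhodamine B staining after 10% TCA fixation, read at 560 nm. Bidirectional fitting against DMSO.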
Test [5] in a line: BSK_BE3C_SRB: Viability Assessment in the BioMAP Diversity Plus: BE3C Assay (AID 2283028).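 For AC50: fitted both ways so AC50 may mark signal gain or loss versus DMSO.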 As to conditions: primary human bronchial epithelial cells. An outline of the steps:
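Human primary bronchial epithelial cells were exposed to test chemicals for 24 h. Total protein in parallel cultures was then measured by staining with 0.1% sulforhodamine B after 10% TCA fixation, with absorbance read at 560 nm. Activity was fitted bidirectionally against DMSO.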

Read-out in test [6]: Thrombomodulin, THBD (gene 7056)
As to the kind of experiment: BSK_3C_Thrombomodulin: BioMAP Diversity Plus: 3C Assay for Thrombomodulin Biomarker Activity (AID 2283029). The following applies: primary human endothelial cells (HUVEC); actives raise or lower the signal. An outline of the steps: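 Read-out is ELISA of thrombomodulin on human umbilical vein endothelium 24 h after chemical dosing. Gain or loss of signal is scored relative to DMSO. Overt cytotoxicity is checked in parallel cultures by sulforhodamine B staining.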

Read-out in test [7]: Urokinase-type plasminogen activator receptor (uPAR), PLAUR (gene 5329)
Nature of the test: BSK_4H_uPAR: BioMAP Diversity Plus: 4H Assay for Urokinase-type plasminogen activator receptor (uPAR) Biomarker Activity (AID 2283030). As to conditions: primary human endothelial cells (HUVEC); actives raise or lower the signal. The method in brief:
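Primary human umbilical vein endothelial cells were exposed to chemical for 24 h before cell-surface uPAR was quantified by ELISA. Activity was fitted bidirectionally against the DMSO negative control baseline.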

Read-out in test [8]: Vascular endothelial growth factor receptor 2 (Homo sapiens) (UniProt P35968)
Nature of the test: BSK_4H_VEGFRII: BioMAP Diversity Plus: 4H Assay for Vascular endothelial growth factor receptor 2 (VEGFR2) Biomarker Activity (AID 2283031).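 For AC50: cell-surface VEGFR2 protein level quantified by ELISA.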 As to conditions: primary human endothelial cells (HUVEC); actives raise or lower the signal. The method in brief: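 Primary human umbilical vein endothelial cells in the BioMAP 4H system were dosed with test chemical, and 24 h later VEGFRII was measured by ELISA. Activity was fitted bidirectionally against DMSO as negative control and baseline.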

Read-out in test [9]: Human Leukocyte Antigen - DR isotype (HLADR), HLA-DRA (gene 3122)
As to the kind of experiment: BSK_BE3C_HLADR: BioMAP Diversity Plus: BE3C Assay for Human Leukocyte Antigen - DR isotype (HLADR) Biomarker Activity (AID 2283032). The following applies: primary human bronchial epithelial cells; actives raise or lower the signal. An outline of the steps: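 ELISA read-out of HLA-DR on human lung bronchial epithelial primary cells, measured 24 h post-dosing. Both increases and decreases were scored relative to DMSO vehicle.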

Read-out in test [10]: Pselectin, SELP (gene 6403)
Nature of the test: BSK_4H_Pselectin: BioMAP Diversity Plus: 4H Assay for Pselectin Biomarker Activity (AID 2283026). The following applies: primary human endothelial cells (HUVEC); actives raise or lower the signal. The method in brief:
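ELISA read-out of P-selectin on human umbilical vein endothelium after 24 h of dosing. Values derive from bidirectional fitting relative to DMSO. Parallel SRB protein staining flagged overt cytotoxicity.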

Turning to `ClC1=C(Cl)C(Cl)(Cl)C(Cl)=C1Cl`, the half-maximal activity concentration (AC50) in [1] is 5.75 µM (active); in [2], 10.7 µM (active); in test [3], 7.95 µM (active); in test [4], 6.82 µM (active); in [5], 6.99 µM (active); in test [6] it was 10.3 µM (active). Moreover, the figures for the AC50 in test [7] and in test [9] were 5.91 µM (active) and 6.39 µM (active), respectively. Moreover, the result in [8] was inactive.

For the compound `O=[N+]([O-])c1ccc(O)cc1`, the result in test [1], in [2], in test [3], in test [10], in [4] and in test [5] was inactive. Further, the outcome in test [6], in [7] and in test [8] was inactive.

Regarding `O=C(O)Cc1cc(I)c(Oc2cc(I)c(O)c(I)c2)c(I)c1`, the outcome in [1], in [2], in test [3], in test [4], in test [6] and in [8] was inactive. For the same compound, the AC50 in [5] was 8.8 µM (active); in test [7] it was 19.9 µM (active).

Regarding `OCCC(F)(F)C(F)(F)C(F)(F)C(F)(F)C(F)(F)C(F)(F)C(F)(F)C(F)(F)F`, the AC50 is 48 µM (active) in test [2]; 18.2 µM (active) and 15.6 µM (active) in [4]; 22.8 µM (active) and 20 µM (active) in [5]; 39.7 µM (active) and 27.8 µM (active) in [7]; 47.9 µM (active) and 20.6 µM (active) in test [8]. Moreover, the result in test [2], in test [3], in test [4], in test [5], in test [6] and in [7] was inactive. The result in [8] was inactive.

In the case of `Cc1cc(CCN2CCN(c3nsc4ccccc34)CC2)cc2c1NC(=O)CC2(C)C`, the AC50 is 31.2 µM (active) in [2]; 16.3 µM (active) in [3]; 16.5 µM (active) in test [10]; 20 µM (active) in [4]; 32.4 µM (active) in test [5]; 4.31 µM (active) in [6]. Further, the half-maximal activity concentration (AC50) in test [7] is 4.39 µM (active). In addition, the outcome in test [8] was inactive.

For the compound `C[C@@H]1C[C@H]2[C@@H]3CCC4=CC(=O)C=C[C@]4(C)[C@@]3(F)[C@@H](O)C[C@]2(C)[C@@]1(O)C(=O)COP(=O)(O)O`, the half-maximal activity concentration (AC50) in test [2] is 0.1 µM (active). Moreover, the result in test [2], in test [3], in test [10], in test [4], in [5] and in test [6] was inactive. Besides, the result in [7], in [8] and in test [9] was inactive.

On to `Nc1cccc2c(N)cccc12`, for which the outcome in test [1], in test [2], in test [3], in test [10], in test [4] and in [5] was inactive. For the same compound, the outcome in test [6], in [7] and in [8] was inactive.

Turning to `COc1ccc([N+](=O)[O-])cc1N`, the result in test [1], in test [2], in test [3], in test [10], in test [4] and in test [5] was inactive. The result in [6], in test [7] and in test [8] was inactive.

As for `COCC(C)OCC(C)O` (centres undefined), the outcome in test [2], in test [10], in [4], in [5], in [6] and in test [7] was inactive. The outcome in [8] was inactive. For the same compound, the half-maximal activity concentration (AC50) in [3] was 39 µM (active).

For the compound `NC(=O)N(O)[C@@H]1C=C[C@H](Oc2cccc(Oc3ccc(F)cc3)c2)C1`, the AC50 in test [1] is 9.5 µM (active). Also, the outcome in [2], in [3], in test [4], in test [5], in test [6] and in [7] was inactive. For the same compound, the outcome in test [8] was inactive.

Turning to `CCc1nn(C2CCCCC2)c2cc(C3(C#N)CCC(C(=O)O)CC3)ccc12` (centres undefined), the AC50 in test [1] was 5.08 µM (active); in test [3] it was 39 µM (active); in test [4], 5.87 µM (active); in test [7], 4.94 µM (active). The result in test [2], in [5], in test [6] and in test [8] was inactive.

Turning to `Cc1cc(C)c(O)c(C)c1`, the result in test [1], in test [2], in test [3], in test [10], in [4] and in test [5] was inactive. Moreover, the outcome in test [6], in test [7], in test [8] and in test [9] was inactive.

Consider `CN1CCN(c2ccccc2/C=C2\SCCN(c3ccc(Cl)c(Cl)c3)C2=O)CC1`, for which the AC50 was 16.3 µM (active) in [1]; 32 µM (active) in [2]; 13.9 µM (active) in test [3]; 15 µM (active) in test [4]; 33.3 µM (active) in test [5]; 5.49 µM (active) in test [7]. Besides, the outcome in [6] and in [8] was inactive.

Regarding `CC[C@H](c1ccc(O)cc1)[C@@H](CC)c1ccc(O)cc1`, the AC50 in test [1] was 27.9 µM (active); in test [2] it was 38 µM (active); in test [3], 22.3 µM (active); in test [10], 20.3 µM (active); in test [4] it was 30.6 µM (active); in test [5], 35.8 µM (active). Further, the AC50 is 31 µM (active) in [6] and 26 µM (active) in test [7]. For the same compound, the result in test [8] was inactive.

`CCCCOCCO`: the outcome in test [1], in [2], in test [3], in test [4], in test [5] and in test [6] was inactive. The result in test [7], in test [8] and in test [9] was inactive.

(Values after PubChem BioAssay (EPA / NIEHS).)
